Results published in PubChem BioAssay AID624136 (Broad Institute, 2012).
About 75 (0.4%) of roughly 17,000 compounds were called active.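 The calls were made as follows: active = compounds whose four printed spots each glow above background more than chance allows, each with a p-value under 7%; inactive = the rest.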 The sample as a whole holds a higher share of actives than the screen did.

System: mutant tumor protein p53 (GST-tagged), Homo sapiens
Assay: small molecules binding GST-tagged mutant p53 – biochemical, small molecule microarray, anti-GST fluorescence, primary screen (AID 624136)

Compound | outcome
C[C@H]1CN([C@@H](C)CO)C(=O)Cc2cc(NS(C)(=O)=O)ccc2O[C@@H]1CN(C)CC1CC1 | inactive
COc1ccc(C#Cc2ccc3c(c2)[C@]2(C(=O)N3)[C@H](c3ccccc3OCCO)N3[C@H](c4ccccc4)[C@H](c4ccccc4)OC(=O)[C@H]3[C@@H]2C(=O)N2CCCCCCC2)cc1 | active
C[C@@H]1CN([C@@H](C)CO)C(=O)Cc2cc(NS(C)(=O)=O)ccc2O[C@H]1CN(C)C(=O)Nc1ccccc1 | inactive
C[C@H]1CN([C@@H](C)CO)C(=O)Cc2cc(NC(=O)Nc3cccc4ccccc34)ccc2O[C@H]1CN(C)CC1CC1 | inactive
O=C1O[C@@H](c2ccccc2)[C@@H](c2ccccc2)N2[C@@H](c3ccccc3OCCO)[C@]3(C(=O)Nc4ccccc43)[C@@H](C(=O)N3CCCCCCC3)[C@H]12 | active
CC(C)NC(=O)N(C)C[C@@H]1OCCCC[C@@H](C)Oc2ccc(NC(=O)Cc3ccccc3)cc2C(=O)N([C@H](C)CO)C[C@H]1C | inactive
C[C@H](CO)N1C[C@H](C)[C@H](CN(C)C)Oc2ncc(C#Cc3ccc(F)cc3)cc2C1=O | inactive
O=C(CCc1nc(-c2ccccc2Cl)no1)Nc1ccccc1[N+](=O)[O-] | inactive
O=C(C1=C[C@H](C2CC2)C[C@H](OCc2ccc(CO)cc2)O1)N1CCN(Cc2ccccc2)CC1 | inactive
Cc1noc(C)c1NC(=O)Nc1ccc2c(c1)CC(=O)N([C@H](C)CO)C[C@@H](C)[C@@H](CN(C)Cc1ccncc1)O2 | inactive
C[C@@H]1CN([C@H](C)CO)C(=O)Cc2cc(NC(=O)C3CC3)ccc2O[C@H]1CN(C)Cc1ccc(Cl)c(Cl)c1 | active
C[C@H](CO)N1C[C@H](C)[C@H](CN(C)C(=O)Nc2ccccc2)Oc2ccc(NC(=O)C3CC3)cc2CC1=O | inactive
C[C@H](CO)N1C[C@H](C)[C@H](CN(C)C(=O)Nc2ccc(C(F)(F)F)cc2)Oc2ccc(NS(C)(=O)=O)cc2CC1=O | inactive
Cc1noc(C)c1S(=O)(=O)Nc1ccc2c(c1)C(=O)N([C@@H](C)CO)C[C@@H](C)[C@@H](CN(C)Cc1ccccc1)OCCCC[C@H](C)O2 | inactive
C[C@@H]1CN([C@@H](C)CO)C(=O)c2cc(NC(=O)Nc3ccc4c(c3)OCO4)ccc2O[C@@H](C)CCCCO[C@@H]1CN(C)Cc1ccccc1 | active
CC(C)NC(=O)N(C)C[C@@H]1Oc2ccc(NC(=O)C3CC3)cc2C(=O)N([C@@H](C)CO)C[C@H]1C | inactive
COc1ccc(CN(C)C[C@H]2Oc3ccc(NC(=O)Cn4cnnn4)cc3CC(=O)N([C@@H](C)CO)C[C@@H]2C)cc1 | inactive
N#Cc1c(-c2ccccc2)cc(-c2ccccc2)nc1SCC(=O)O | inactive
COc1ccc(NC(=O)Nc2ccc3c(c2)C(=O)N([C@H](C)CO)C[C@H](C)[C@@H](CN(C)S(=O)(=O)c2ccc(OC)cc2)OCCCC[C@H](C)O3)cc1 | inactive
C[C@H]1CN([C@@H](C)CO)C(=O)c2cccc(NS(=O)(=O)c3ccc(Cl)cc3)c2O[C@H]1CN(C)Cc1ccc2c(c1)OCO2 | inactive
COC(=O)C(CC#Cc1ccc2c(c1)[C@]1(C(=O)N2)[C@H](c2ccccc2OCCO)N2[C@H](c3ccccc3)[C@H](c3ccccc3)OC(=O)[C@H]2[C@@H]1C(N)=O)C(=O)OC | inactive
C[C@@H]1CCCCO[C@@H](CN(C)Cc2ccc(C(=O)O)cc2)[C@H](C)CN([C@@H](C)CO)C(=O)c2cc(NC(=O)Nc3ccc(C(F)(F)F)cc3)ccc2O1 | inactive

Compound | outcome
C[C@@H]1CN([C@@H](C)CO)C(=O)c2cccc(NC(=O)c3ccncc3)c2O[C@H]1CN(C)S(=O)(=O)c1ccc(F)cc1 | inactive
C[C@H]1CN([C@@H](C)CO)C(=O)c2cccc(NC(=O)C3CCOCC3)c2O[C@@H]1CN(C)C(=O)Nc1cccc2ccccc12 | inactive
CC(=O)Nc1ccc(NC(=O)CN(c2ccccc2Br)S(C)(=O)=O)cc1 | inactive
COc1cc([C@H](Cc2ccccc2)NC(C)=O)oc(=O)c1 | inactive
C[C@@H]1CN([C@@H](C)CO)C(=O)c2cc(NS(=O)(=O)c3ccccc3)ccc2O[C@@H](C)CCCCO[C@H]1CN(C)S(=O)(=O)c1cccs1 | inactive
Cc1noc(C)c1S(=O)(=O)N(C)C[C@@H]1Oc2ccc(NC(=O)C3CC3)cc2CC(=O)N([C@@H](C)CO)C[C@@H]1C | inactive
COc1ccc(NC(=O)Nc2cccc3c2O[C@@H](CN(C)Cc2ccncc2)[C@H](C)CN([C@H](C)CO)C3=O)cc1 | inactive
C[C@@H]1CN([C@@H](C)CO)C(=O)c2cc(N(C)C)ccc2O[C@@H](C)CCCCO[C@H]1CN(C)Cc1ccncc1 | inactive
C[C@@H]1CCCCO[C@H](CN(C)S(=O)(=O)c2ccccc2)[C@H](C)CN([C@@H](C)CO)C(=O)c2cc(N(C)C)ccc2O1 | inactive
C[C@@H]1CN([C@H](C)CO)C(=O)c2cc(NS(=O)(=O)c3ccccc3)ccc2O[C@H]1CN(C)C(=O)Nc1ccc2c(c1)OCO2 | inactive
CCNc1nc(SCCOc2ccccc2)nc(N(C)C)n1 | inactive
Cc1ccc(C(=O)C2C(=O)C(=O)N(Cc3cccnc3)C2c2ccc(Cl)c(Cl)c2)o1 (centres undefined) | inactive
CCO/C([O-])=N\c1c[n+](N2CCOCC2)no1 | inactive
C[C@@H]1CN([C@@H](C)CO)C(=O)c2cccc(NS(=O)(=O)c3cn(C)cn3)c2O[C@H]1CN(C)Cc1ccc(Cl)c(Cl)c1 | inactive
C[C@H](CO)N1C[C@H](C)[C@H](CN(C)C)Oc2ccc(NC(=O)Cc3ccccc3)cc2CC1=O | inactive
COc1ccc(S(=O)(=O)Nc2ccc3c(c2)CC(=O)N([C@@H](C)CO)C[C@@H](C)[C@@H](CN(C)C)O3)cc1 | inactive
CCc1ccc2c(c1)c1nc3ccccc3nc1n2CC(=O)OC | inactive
C[C@H]1CN([C@@H](C)CO)C(=O)c2cccc(NS(=O)(=O)c3ccccc3)c2O[C@@H]1CN(C)C(=O)Nc1ccc(C(F)(F)F)cc1 | inactive
COc1cc(C(C)=O)ccc1OCC(O)Cn1nc(C)cc1C (centres undefined) | inactive
C[C@H](CO)N1C[C@H](C)[C@H](CN(C)C(=O)Nc2ccc3c(c2)OCO3)Oc2ncc(Br)cc2C1=O | inactive
C[C@H](CO)N1C[C@H](C)[C@H](CN(C)Cc2ccncc2)Oc2ccc(NC(=O)Cc3cn(C)c4ccccc34)cc2CC1=O | inactive
C[C@@H]1CN([C@@H](C)CO)C(=O)c2cccc(NS(=O)(=O)c3ccc(F)cc3)c2O[C@H]1CN(C)C(=O)NC1CCCCC1 | inactive
